Sampled rows, rich in hits. Any-hit rate of the full collection: about 4.2%.
GDH-TPI inh – GDH-TPI coupling enzyme inhibitors, primary screen, artefact control for M. tuberculosis FBA inhibitor project, biochemical, absorbance, full deck | GDH-TPI coupled enzyme counterscreen, NADH absorbance | inhibition, % at 4.8 µM | actives 1.2% (n = 360,000) | AID 588335, 2011;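 also: 0% = DMSO wells and 100% = wells lacking the enzyme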
CCHF vOTU inh – CCHFV vOTU protease inhibitors, primary screen, biochemical, Pep-AMC substrate, fluorescence | Crimean-Congo hemorrhagic fever virus L polyprotein viral ovarian tumor (vOTU) protease … | inhibition, % at 11.5 µM | actives 0.55% (n = 370,000); also: 0% = vehicle wells with enzyme and 100% = no enzyme wells
Mtb FBA inh – Mtb FBA enzyme inhibitors, primary screen, biochemical, fluorescence, strain H37Rv. inhibition, % at 1 µM. actives 2.3% (n = 360,000). Fructose-bisphosphate aldolase (Mycobacterium tuberculosis (strain ATCC 25618 / H37Rv)), …. purified M. tuberculosis FBA, fluorescence read-out; in the data active = inhibition above about 27%;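 also: 0% = vehicle and 100% = reference inhibitor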
RecA intein inh – Mtb RecA intein splicing inhibitors, primary screen, biochemical, fluorescence, HTS; inhibition, % (no concentration beside the values); actives 0.75% (n = 290,000); cell-free RecA intein splicing; Protein RecA (Mycobacterium tuberculosis (strain ATCC 25618 / H37Rv)), P9WHJ3; AID 2221, 2009; in the data active = inhibition above about 30%;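 also: 0% = vehicle wells and 100% = reference inhibitor control wells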
Target sequence (P9WHJ3 whole entry, looked up): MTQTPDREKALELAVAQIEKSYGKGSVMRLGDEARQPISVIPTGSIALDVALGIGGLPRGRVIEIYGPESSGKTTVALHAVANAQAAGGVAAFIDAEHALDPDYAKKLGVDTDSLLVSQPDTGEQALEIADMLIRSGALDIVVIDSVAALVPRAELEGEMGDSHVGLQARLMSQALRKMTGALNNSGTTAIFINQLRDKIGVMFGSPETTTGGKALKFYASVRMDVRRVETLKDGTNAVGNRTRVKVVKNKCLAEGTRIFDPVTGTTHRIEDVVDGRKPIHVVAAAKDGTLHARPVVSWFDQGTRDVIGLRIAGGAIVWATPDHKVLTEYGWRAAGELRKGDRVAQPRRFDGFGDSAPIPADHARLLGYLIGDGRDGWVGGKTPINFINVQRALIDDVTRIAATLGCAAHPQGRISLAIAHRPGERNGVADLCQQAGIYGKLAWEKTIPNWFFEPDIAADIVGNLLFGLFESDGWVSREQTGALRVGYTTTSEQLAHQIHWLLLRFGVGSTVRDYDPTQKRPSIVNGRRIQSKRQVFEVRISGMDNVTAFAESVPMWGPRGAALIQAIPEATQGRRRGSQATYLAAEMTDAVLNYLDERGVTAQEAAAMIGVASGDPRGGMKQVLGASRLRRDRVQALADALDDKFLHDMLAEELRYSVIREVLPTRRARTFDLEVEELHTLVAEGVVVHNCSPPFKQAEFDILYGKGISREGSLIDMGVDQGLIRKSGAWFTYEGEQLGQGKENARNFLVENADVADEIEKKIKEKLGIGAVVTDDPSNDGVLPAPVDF
Mtb bLac sens – beta-lactam sensitization of Mtb H37Rv, H37Rv; AID 434955, 2010; actives 0.27% (n = 330,000); inhibition, % at 25 µM; M. tuberculosis H37Rv growth with meropenem, percent inhibition; call rule not given here;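 also: growth measured after seven days incubation then overnight dye step; 0% = bacteria only wells and 100% = bacteria with antibiotic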
* marks the source's active call; other numbers are inactive results; ? = inconclusive; · = not tested or not shown; + = active, no number. Rule as the data show it, unless noted: active = inhibition above about 30%; inactive = the rest.

SMILES	GDH-TPI inh	CCHF vOTU inh	Mtb FBA inh	RecA intein inh	Mtb bLac sens
CC(C)(C)OC(=O)N1c2ccccc2[C@]2(N3CCCC3)C[C@H](C(=O)O)N(C(=O)OC(C)(C)C)[C@H]12	·	5	·	·	·
O=C(CSc1nnc(-c2ccccn2)n1-c1ccc(Cl)cc1)Nc1ccc2c(c1)OCCO2	·	-2	·	·	·
Cc1ccc2c(c1)COc1c3ccc(C(=O)NCCO)cc3nn1-2	16	-2	32*	0	13
Cc1ccn2c(C(=O)N/N=C\c3cccs3)c(C)nc2c1	62*	3	0	-2	-14
O=S(=O)(c1ccc(Cl)s1)N1CCC(c2nc3ccccc3o2)CC1	·	-1	·	·	·
Cc1ccc([N+](=O)[O-])cc1S(=O)(=O)N(C(=O)c1ccncc1)c1ccc2oc3c(c2c1)CCCC3	6	5	-5	43*	1
CCCC(=O)Nc1cc(-c2cn3cccnc3n2)ccc1OC	17	-15	19	0	·
O=C(Nc1nc(-c2cccc3ccccc23)cs1)c1ccc2c(c1)S(=O)(=O)c1ccccc1C2=O	9	18	7	4	-8
Nc1nc2c(ncn2-c2ccccc2)c(=O)[nH]1	10	-6	1	·	·
O=C(Nc1nccs1)C1CCCN1/C=C/C(=O)C(F)(F)F (configuration not stated)	35*	3	2	-6	0
CCc1c(C)c2cc(Cl)c(O)c(CN3CCCCC3)c2oc1=O	2	-310	+	-364	11
C(=C\c1ccccc1)/CN1CCN(C(c2nnnn2-c2ccc3c(c2)OCCO3)C2CC2)CC1 (configuration not stated)	·	-4	-2	·	·
CCC(C)NC(=O)c1cn(CC)c2cc(N3CCN(C(=O)c4ccco4)CC3)c(F)cc2c1=O (configuration not stated)	26	-19	54*	-3	96
COC(=O)[C@]12C[C@H](CC(=O)NCCC(C)C)C(=O)N(Cc3ccccc3)C1=C[C@H](COCc1ccccc1)O[C@@H]2C	·	6	·	·	·
CCOc1cc(/C=C2\C(=O)N(c3nc(-c4ccc(Br)cc4)cs3)N=C2c2ccccc2)ccc1O	31*	·	1	4	4
Nc1ccc2nc(-c3cccs3)[nH]c2c1	29	-256	+	-39	8
CCCCCCCCN1C(=O)[C@@H](CC(=O)NCCCOC)C[C@@]2(C(=O)OC)C1=C[C@H](C1CCCC1)O[C@@H]2C	·	26	·	·	·
COc1cccc(/C=N/Nc2ncnc3scc(-c4ccccc4)c23)c1OC	41*	-17	5	8	43
CC(=O)Nc1c(C#N)c(-c2ccccc2)c(C#N)c(=O)n1-c1ccc(C)cc1	33*	25	1	·	·
Cc1cc(C)n2cc(CSCc3ccccc3)nc2n1	-1	-81	160*	4	-7
Cn1c2ccccc2c(=O)c2cc(C#Cc3ccccn3)ccc21	26	-65	186*	-32	2
COc1ccc(OC)c(-c2cc(-c3cccnc3)nc(N)c2C#N)c1	28	-4	0	-4	1
O=C(O)c1cc(NN=Nc2cccc([N+](=O)[O-])c2)cc([N+](=O)[O-])c1	24	11	-2	1	-7
Cc1cc(=O)oc2c3c(cc(OCC(=O)N4CCC(C(=O)O)CC4)c12)OC(C)(C)CC3	22	-231	+	-1	-1
CC1(C(=O)N2CCC(Oc3cccnc3)CC2)CC1	·	-1	·	·	·
SMILES	GDH-TPI inh	CCHF vOTU inh	Mtb FBA inh	RecA intein inh	Mtb bLac sens
COCC(=O)/C=C1\Sc2ccccc2N1C	37*	13	-6	-3	1
CC(C)Oc1ccc(/C=N/NC(=O)c2nnn(-c3nonc3N)c2CN(C)c2ccccc2)cc1	17	13	-1	0	12
COc1ccc(CN=C2NC(=O)CC(C(=O)Nc3ccc(F)cc3)S2)cc1 (configuration not stated)	0	27	2	5	-6
CCOC(=O)C1=C(C)N[C@@]2(O)c3ccccc3C(=O)[C@@]12O	-1	22	-2	7	-8
COc1cc(/C=N/NC(=O)C(=O)NCc2ccco2)cc(Br)c1O	54*	26	-2	0	10
CN(C)c1ccc(/C=N/NC(=O)CCC(=O)NCc2ccccc2)cc1	32*	-8	23	1	3
O=C(/C(=C/c1ccc(Cl)cc1)c1nc2ccccc2[nH]1)c1cccs1	32*	·	-1	18	?
CC(=O)C(Sc1ncnc2c1nnn2-c1ccc(F)cc1)C(=O)N(C)C (configuration not stated)	·	8	·	40*	0
COCCCN(C(=O)c1cc(C)oc1C)c1c(N)n(CC(C)C)c(=O)[nH]c1=O	3	0	2	·	-2
COc1ccc(-c2ccc3c(c2)CNCc2cnnn2-3)cc1	·	2	115*	·	·
CN(C)/C=C1/C=C(c2ccccc2)OC1=O	33*	-7	2	-1	20
C=CCn1c(N)c(C(=O)Nc2ccc(C)c(C)c2)c2nc3ccccc3nc21	22	13	0	2	-3
O=P(CCCCCCCCCP(=O)(c1ccccc1)c1ccccc1)(c1ccccc1)c1ccccc1	-4	3	-8	60*	23
C#CCC1c2ccccc2CCN1CC=C (configuration not stated)	·	-11	·	·	·
Cc1ccccc1-n1c(C)nc2sccc2c1=O	1	-4	1	-3	-7
COC(=O)[C@]12C[C@H](CC(=O)N3CCN(C(=O)c4ccco4)CC3)C(=O)N(Cc3ccc(Cl)cc3Cl)C1=C[C@H](COCc1ccccc1)O[C@@H]2C	·	10	·	·	·
COc1cc(/C=N/NC(=O)c2ccc3c(c2)OCCO3)cc(Br)c1O	36*	27	0	-1	21
Cn1cc(-c2nnc(-c3ccccc3)o2)c2ccccc21	15	-26	173*	-1	24
N#C/C(=C(/O)c1cccs1)c1nc2ccccc2[nH]1	39*	3	14	-24	?
COC(=O)C1(C#N)C(c2ccccc2)C1(C(=O)OC)C(=O)OC (configuration not stated)	-7	-13	2	1	-6
CCCc1c(O)c2ccccc2n(-c2ccccc2)c1=O	14	-7	45*	1	19
COc1cccc(OCC(C)CN2CCC(C(O)(c3ccccc3)c3ccccc3)CC2)c1 (configuration not stated)	·	-1	·	·	·
CCOc1ccc(/C=N/n2c(C)nnc2C)cc1OC	4	-9	-2	6	5
COc1ccc2c(c1)[nH]c1c(=O)n(/N=C/c3ccc(OC)c(CN4CCCC4)c3)cnc12	54*	0	2	4	-2
COC(=O)C1CN(Cc2ccc(OC)cc2)CCS(=O)(=O)N1Cc1cn(Cc2ccc(F)cc2)nn1 (configuration not stated)	·	-1	·	·	·
C=CCNc1oc(-c2cccs2)nc1C#N	28	-308	+	1	-10
